Screens deposited in PubChem BioAssay by National Center for Advancing Translational Sciences (NCATS).
Rows were chosen to be rich in hits. Some 2.8% of all compounds tested hit in one or more screens of this group.
POLB inh: DNA polymerase beta (human) inhibition; Pol beta primer extension/strand displacement, fluorescence kinetic; Potency, µM (top dose mostly 114 µM), hits mostly inhibitors; 340,000 tested, 1.3% active; P06746
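Reaction started by 50 nM substrate onto compound-treated Pol beta (10 nM, 15 min preincubation, room temperature); plates read at 0 min and 10 min. Normalized concentration-effect data fitted by four-parameter Hill equation.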
Pol kappa inh: inhibitors of human DNA polymerase kappa | purified Pol kappa, fluorescent DNA synthesis assay, 10 min | Potency, µM (titrated, usually from 107 µM), hits mostly inhibitors | 400,000 tested, 0.53% active | AID 588579
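10 nM Pol kappa was preincubated with compounds for 15 min at room temperature. Reaction started with 50 nM (final) substrate. Fluorescence read kinetically at 0 and 10 min.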
WRN helicase inh: inhibitors of human WRN helicase; 360,000 tested, 0.46% active; WRN helicase unwinding, fluorescent forked duplex, kinetic; Q14191; Potency, µM (highest dose often 114 µM), usual class: inhibitors; AID 651768; further: nearly all actives have a fitted effect of over 55% in size
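WRN at 20 nM final preincubated with compound 15 min at room temperature; reaction started with 100 nM fluorophore/quencher forked duplex oligonucleotide and 2 mM ATP final. Unwinding followed kinetically by red fluorescence (ex 525, em 598 nm).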
Pol eta inh: inhibitors of human DNA polymerase eta | Q9Y253 | recombinant Pol eta, fluorescent DNA replication assay | Potency, µM (titrated, usually from 114 µM), usual class: inhibitors | 390,000 tested, 1.2% active | AID 588591
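Fluorescent replication assay: 50 nM final substrate added after a 15 min room-temperature compound preincubation with 10 nM enzyme. Signal taken at 0 min and again at 10 min.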
Pol iota inh: blocks human DNA polymerase iota activity. Pol iota fluorescent replication assay, 10 min. 390,000 tested, 1% active. Potency, µM (titrated, usually from 115 µM), hits mostly inhibitors. AID 588590
Target sequence (Q9UNA4 whole entry, looked up): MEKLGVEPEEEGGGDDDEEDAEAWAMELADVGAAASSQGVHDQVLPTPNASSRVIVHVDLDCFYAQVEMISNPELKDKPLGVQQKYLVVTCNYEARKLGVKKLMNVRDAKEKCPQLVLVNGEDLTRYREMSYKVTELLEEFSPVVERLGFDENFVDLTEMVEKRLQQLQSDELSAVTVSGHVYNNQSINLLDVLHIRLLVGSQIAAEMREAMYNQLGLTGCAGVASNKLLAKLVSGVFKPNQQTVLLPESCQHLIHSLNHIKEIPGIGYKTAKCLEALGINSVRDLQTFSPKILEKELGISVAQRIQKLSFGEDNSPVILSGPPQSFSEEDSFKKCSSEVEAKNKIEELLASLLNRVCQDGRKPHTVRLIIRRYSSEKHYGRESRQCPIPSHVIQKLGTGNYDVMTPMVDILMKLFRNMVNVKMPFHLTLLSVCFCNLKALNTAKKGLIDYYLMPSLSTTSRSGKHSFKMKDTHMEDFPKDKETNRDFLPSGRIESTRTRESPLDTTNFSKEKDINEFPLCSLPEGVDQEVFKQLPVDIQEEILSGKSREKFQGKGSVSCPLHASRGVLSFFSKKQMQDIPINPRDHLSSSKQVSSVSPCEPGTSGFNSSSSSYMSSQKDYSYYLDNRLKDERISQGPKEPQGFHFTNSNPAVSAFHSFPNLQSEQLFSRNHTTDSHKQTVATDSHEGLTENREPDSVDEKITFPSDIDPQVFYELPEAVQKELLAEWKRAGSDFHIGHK
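Pol iota at 10 nM preincubated 15 min with compounds at room temperature; reaction started with fluorescent substrate, 50 nM final. Fluorescence read kinetically at 0 and 10 min; buffer-only wells as negative control.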
PI5P4K alpha inh: PI5P4K alpha (human) kinase inhibition. P48426. PI5P4Kalpha enzyme, ADP-Glo luminescence, 60 min; hits give low values. max response, %. 330,000 tested, 1.2% active. AID 652105; active means max response of -50% or lower; inconclusive means between -30% and -50%; inactive means -30% or higher; further: value at the top dose of about 77 µM
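Controls without substrate or without enzyme flank wells where PI5P4Kalpha converts substrate using 5 microM ATP (final). Incubation lasts 60 minutes at room temperature; ADP formed is read by ADP-Glo luminescence.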
ADP-Glo interf: counter-screen for PI5P4K inhibitors: ADP-Glo detection interference, no enzyme; shares compounds with PI5P4K alpha inh; ADP-Glo detection counter-screen, luciferase luminescence, no enzyme; Potency, µM (top dose mostly 76.9 µM), actives largely listed as inhibitors; 1,100 tested, under 10 active; AID 743285
Numbers stand for hits; . = inactive; ? = inconclusive; / = not tested or not shown; [ ] = dose if it differs, or a comment. Unless noted, the call rests on the fitted dose curve; in most records, active means well fitted curve in the direction sought with a large enough effect; inconclusive means small, poorly fitted or top-dose-only effect, or another doubt; inactive means no such curve, though single readings can be large; an effect the other way counts as inactive or inconclusive.

SMILES	POLB inh	Pol kappa inh	WRN helicase inh	Pol eta inh	Pol iota inh	PI5P4K alpha inh	ADP-Glo interf
CC(=O)C1=C(C)N=c2s/c(=C/c3ccc4c(c3)OCO4)c(=O)n2C1c1ccc(N(C)C)cc1 (stereo unspecified)	/	.	.	?	?	.	/
O=S(=O)(Nc1ccccc1N1CCCCC1)c1ccc(Cl)s1	.	.	?	.	?	-55	.
Cc1ncc(CO)c(/C=N/NC(=O)c2ccc(Br)cc2)c1O	.	/	/	/	/	/	/
CC(Nc1nc2ncn(Cc3ccccc3)c2c(=O)[nH]1)C(=O)O (stereo unspecified)	.	.	.	.	.	-55	.
O=C(CCCN1C(=O)/C(=C/c2ccccc2)SC1=S)Nc1ccccc1O	.	.	.	.	.	.	/
O=C(CCN1C(=O)/C(=C/c2ccc(Cl)cc2)SC1=S)Nc1ccc(C(=O)O)cc1	.	.	.	.	.	.	/
COc1ccc(N(CC(=O)Nc2cc(Cl)ccc2C)S(=O)(=O)c2c(C)n[nH]c2C)cc1	.	.	.	.	.	.	/
Cc1ccc(CNc2ncnc3ccc(-c4ccoc4C)cc23)o1	/	/	/	/	/	/	.
O=c1[nH]nc(-c2ccccc2)cc1-c1ccccc1	/	.	.	.	.	.	/
Cc1ccc(S(=O)(=O)N2CC3C(=O)C[C@@H](c4ccccc4)N(S(=O)(=O)c4ccccc4Cl)C3CC2c2ccccc2)cc1 (stereo partly specified)	/	/	.	/	/	.	/
Cc1ccc(-n2c(=S)[nH]c3sc4c(c3c2=O)CCC4)cc1	.	.	?	.	.	-55	.
CCc1ccc(CN(Cc2ccco2)C(=O)COc2ccccc2Cl)cc1	.	.	/	.	.	/	/
COc1ccc(NC(=O)/C=C/C(=O)O)cc1Cl	.	.	.	.	.	/	/
Cc1ccc(CCNC(=O)CCCn2c(=O)c3ccccc3n(Cc3ccccc3C)c2=O)cc1	.	.	/	.	.	/	/
CCc1cc(=O)oc2cc(C)cc(OCC(=O)N3CCC(C(=O)NC(C)C)(c4ccccc4)CC3)c12	.	.	.	.	.	.	/
CCOc1ccccc1NC(=O)COC(=O)c1c[nH]c2ccccc12	/	.	?	?	.	.	/
Cc1ccc(C(c2cc(Cl)c3cccnc3c2O)N2CCN(C)CC2)cc1 (stereo unspecified)	.	.	?	.	.	-89	.
O=C(Nc1cccc(Cl)c1)c1ccccc1	/	.	.	.	.	.	/
CCOC(=O)C1=C(N)N(c2ccccc2)C(=O)C1	.	.	?	.	?	-58	.
CC(=O)Nc1cccc2ccc(O)cc12	/	.	.	.	?	-62	.
O=C1NN=C2CCCCCC12 (stereo unspecified)	/	/	.	.	/	.	.
CCOc1ccc(NC(=O)CN(C)C(=O)CCNC(=O)c2ccco2)cc1OCC	/	.	.	.	.	.	/
NS(=O)(=O)c1ccc(NC(=O)c2ccc(S(=O)(=O)N3CCc4ccccc43)cc2)cc1	.	.	.	.	?	-66	.
CCOC(=O)c1ccc(NC(=O)CCn2c(=O)c3cccn3c3cccnc32)cc1	.	.	/	?	.	/	/
Cn1nnnc1Sc1ncnc2scc(-c3ccccc3C(F)(F)F)c12	/	.	/	.	.	/	.
SMILES	POLB inh	Pol kappa inh	WRN helicase inh	Pol eta inh	Pol iota inh	PI5P4K alpha inh	ADP-Glo interf
CCOC(=O)N1CCN(C(=O)CCS(=O)(=O)c2ccc3c(c2)CCN3C(=O)CC)CC1	.	.	.	.	.	?	.
Cc1ccnc2nc(C(=O)OCC(=O)NC3CCCC(C)C3C)nn12 (stereo unspecified)	/	.	.	?	.	.	.
Cc1oc(-c2ccc(Cl)cc2)cc1C(=O)N1CCC1(C)C(=O)O (stereo unspecified)	/	/	.	/	/	-52	.
CC(=O)Nc1ccc(NC(=O)CCc2ccc(C)o2)cc1	.	.	.	.	.	.	/
Cc1ccccc1-n1c2nc(=O)[nH]c(=O)c-2cc2c(Cl)cccc21	.	.	/	.	.	/	/
Cc1ccc(OCC(=O)NN=C2C3CC4CC(C3)CC2C4)cc1	/	.	.	.	.	.	/
CCS(=O)(=O)c1ccc2oc(Nc3ccc(C(C)C)cc3)nc2c1	.	.	?	.	.	-50	.
COC(=O)c1c(NC(=O)CN2CCC3(O)CCCCC3C2c2ccc(OC)cc2OC)sc(C)c1C (stereo unspecified)	.	.	.	?	.	-51	.
CC(C)Cc1nnc(NC(=O)CC(=O)Nc2ccccc2C(=O)O)s1	.	.	.	.	?	-57	.
Cc1ccc(-c2csc3nc4cc(C(N)=O)ccc4c(=O)n23)cc1	?	.	.	.	?	-51	.
COc1cccc(Nc2nnc(SCC(=O)Nc3sccc3C(N)=O)s2)c1	.	.	.	.	?	-52	.
Cc1cc(C)c(OCC(=O)Nc2ccc(NC(=O)c3ccco3)cc2)c([N+](=O)[O-])c1	.	.	.	.	.	.	/
CCOC(=O)c1c(-c2ccco2)csc1NC(=O)COC(=O)c1cnc(C)cn1	/	?	.	25µM	40µM	-51	.
NC(=O)COc1c(-c2ccco2)oc2ccccc2c1=O	.	.	.	.	.	.	/
O=C(NCc1ccco1)c1cccc2c1C(=O)c1ccc(N3CCC(Cc4ccccc4)CC3)cc1S2(=O)=O	/	.	.	.	.	.	/
OCCCNc1cc(-c2ccnc(Nc3cccc(Cl)c3)n2)ccn1	.	.	.	.	.	-51	.
Cc1c(Br)c(=O)oc2c(Br)c(O)ccc12	.	.	.	.	.	.	/
CC(C)NC(=O)c1ccc2c3n(nc2c1)-c1ccccc1CO3	.	.	.	.	.	-52	?
C=CCN(CC=C)C(=O)Nc1cc(OC)ccc1OC	.	.	.	.	.	.	/
COc1ccc(NC(=O)/C=C/c2ccco2)cn1	?	.	.	.	.	.	/
O=C1OC(c2cccs2)=N/C1=C\c1ccc(-c2ccccc2Cl)o1	?	.	.	.	?	/	/
CCCCc1nnc(NC(=O)CC(=O)Nc2ccccc2C(=O)O)s1	.	.	.	.	.	-61	.
COc1cccc(/C=C2\Oc3cc(OCC(=O)N4CCCC4)ccc3C2=O)c1OC	.	.	.	.	.	.	/
CC(C)OC(=O)c1c(NS(=O)(=O)c2ccccc2)sc2c1CCCC2	.	.	?	.	.	-63	.
O=C(Nc1cc(S(=O)(=O)N2CCOCC2)ccc1N1CCOCC1)c1cccs1	/	.	.	.	.	.	/
Cc1ccc(-c2csc(NC(=O)c3ccc(Br)cc3)c2C(=O)O)cc1	.	.	.	50µM	.	-77	.
